Hits are enriched below; roughly 0.93% of the tested compounds scored in any of these assays.
CtBP-E1A inh = qHTS Assay for Inhibitors of the CtBP/E1A Interaction | CtBP / adenovirus E1A interaction (AlphaScreen) | AlphaScreen GST-E1A/His-CtBP binding, 1536-well; hits give low values | activity change, % (test concentration not listed) | hit rate 0.49% among 340,000 | AID 651724, 2012
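Protein mix (5X: 125 nM each GST-E1A, His-CtBP) was incubated with pinned compound 2 h at 37 deg C in dark, in 50 mM Tris pH 8.0 buffer with 300 mM NaCl. Glutathione donor and nickel acceptor beads followed; AlphaScreen signal read after 1 h.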
MBNL1 CUG block = qHTS Assay for Inhibitors of MBNL1-poly(CUG) RNA binding; AID 2675, 2010; hit rate 0.036% among 280,000; TR-FRET MBNL1-His/biotin-(CUG)12 binding, 665/545 ratio; Potency, µM (titrated, usually from 57.5 µM), inactives show at the highest dose activity change, negative = inhibition, most hits filed as inhibitors; active = well fitted inhibition curve with a large enough effect in the signal ratio, with a control signal flat, not every such curve was filed as active; inconclusive = small, poorly fitted or top-dose-only effect, or effect the other way, or a change in a side signal; inactive = no such curve, though single readings can be large or run the other way; the % refers to the signal ratio; also: potency is read from the fitted curve at half-maximal effect
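Compound titration spanned 92 nM–58 uM against the MBNL1-His/biotin-(CUG)12 complex. After 60 min at room temperature with 5 nM streptavidin-XL665 and 0.055 ng/ul terbium anti-His, ratiometric 665/545 nm emission (Ex 340 nm) normalized to controls.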
Six1-Eya2 inh = qHTS Assay for Inhibitors of the Six1/Eya2 Interaction. Homeobox protein SIX1 (Homo sapiens) + Protein phosphatase EYA2 (Homo sapiens), …. AlphaScreen GST-Six1/His-Eya2 binding, biochemical; hits give low values. activity change, % (no concentration beside the values). hit rate 0.56% among 360,000. AID 651725, 2012
Target sequence (O00167 whole entry, looked up): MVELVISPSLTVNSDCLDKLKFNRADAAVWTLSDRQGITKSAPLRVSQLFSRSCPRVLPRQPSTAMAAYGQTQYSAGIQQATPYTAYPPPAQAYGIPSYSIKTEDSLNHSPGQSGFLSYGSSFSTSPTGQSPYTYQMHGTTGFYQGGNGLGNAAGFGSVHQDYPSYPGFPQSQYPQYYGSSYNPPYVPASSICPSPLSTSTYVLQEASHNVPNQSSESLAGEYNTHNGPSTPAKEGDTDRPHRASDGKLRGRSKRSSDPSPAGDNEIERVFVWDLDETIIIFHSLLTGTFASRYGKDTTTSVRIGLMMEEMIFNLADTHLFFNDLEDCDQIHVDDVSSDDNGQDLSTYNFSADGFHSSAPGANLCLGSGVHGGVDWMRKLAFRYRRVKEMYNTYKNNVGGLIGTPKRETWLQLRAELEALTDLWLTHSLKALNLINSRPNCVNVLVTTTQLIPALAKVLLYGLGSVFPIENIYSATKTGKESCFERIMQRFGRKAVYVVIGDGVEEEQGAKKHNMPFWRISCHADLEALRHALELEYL
Target sequence (Q15475 whole entry, looked up): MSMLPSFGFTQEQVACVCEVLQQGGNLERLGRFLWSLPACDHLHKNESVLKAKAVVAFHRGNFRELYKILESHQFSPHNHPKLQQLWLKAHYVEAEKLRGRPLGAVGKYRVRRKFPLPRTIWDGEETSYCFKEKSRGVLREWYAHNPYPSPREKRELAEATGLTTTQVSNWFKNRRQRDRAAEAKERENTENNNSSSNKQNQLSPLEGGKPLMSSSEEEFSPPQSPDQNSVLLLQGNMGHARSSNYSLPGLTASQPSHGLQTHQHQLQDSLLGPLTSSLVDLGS
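AlphaScreen luminescence read after one hour at 37 °C in darkness. Pin-transferred compounds met GST-Six1 and His-Eya2 protein (5X stock 250 nM/500 nM) plus glutathione donor and Ni-chelate acceptor beads (5X, 50 ug/mL).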
PKM2 activator = qHTS Assay for Activators of Human Muscle isoform 2 Pyruvate Kinase; purified PKM2, Kinase-Glo ATP luminescence, activation; response scale: 0% is enzyme alone, no compound; Potency, µM (titrated, usually from 57.5 µM), without a hit: at the highest dose activation, actives largely listed as activators; hit rate 0.34% among 260,000; AID 1631, 2009; active = well fitted activation curve with a large enough effect; inconclusive = small, poorly fitted or top-dose-only effect; inactive = no such curve, though single readings can be large or run the other way; also: potency is read from the fitted curve at half-maximal effect; nearly all actives have a fitted effect of over 55% in size
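hPK-M2, >95% pure; 0.1 mM ADP / 0.5 mM PEP final; imidazole pH7.2 buffer w/ 7 mM MgCl2, 50 mM KCl; 1 h RT; Kinase-Glo lum. Intermediate enzyme activity for dual inhibitor/activator qHTS.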
* marks the source's active call; other numbers are inactive results; u = inconclusive; x = no result shown; [ ] = dose if it differs, or a comment. Rule as the data show it, unless noted: active = activity change below about -65%; inconclusive = mostly about -30% to -63%; inactive = weaker than that. % is scaled to controls: 0 for no effect and ±100 for the full control effect.

SMILES	CtBP-E1A inh	MBNL1 CUG block	Six1-Eya2 inh	PKM2 activator
Cc1cc(O)c(-c2cc(C(=O)Nc3cccnc3)[nH]n2)cc1C	-10	x	-1	0%
Cc1ccc(S(=O)(=O)N2CCN(C(=O)CSc3ccc(F)cc3)CC2)cc1	4	-9%	17	13µM*
O=C(Nc1nc(-c2ccccn2)cs1)c1ccc(-c2ccccc2F)o1	-70*	x	u	x
CN(C)c1ccc(N=Nc2ccccc2C(=O)OCC(=O)N2CCCC2)cc1	-30	u	u	-6%
O=C(c1ccco1)N1CCN(C(=O)c2cc(-c3ccccn3)nc3ccc(Cl)cc23)CC1	-92*	8%	-87*	u
CCOC(=O)[C@]12CCCC=C1N(Cc1ccco1)C(=O)[C@H](CC(=O)NCc1ccccc1)C2	0	x	-3	x
CCN1C(=O)c2cccc3c(S(=O)(=O)Nc4ccncc4)ccc1c23	0	u	-1	1%
CC1=C(C(=O)N2CCCCCC2)CC(CC(=O)NCCCCc2ccccc2)C(=O)N1CCC1=CCCCC1 (configuration not stated)	1	x	-10	x
CC12CCC(C(=O)N(CSC(=S)N/N=C\c3ccccc3O)C1=O)C2(C)C (configuration not stated)	-94*	13%	-89*	-9%
CCOc1ccc2c(c1)s/c(=N\S(=O)(=O)c1ccc(OC)cc1)n2C(F)F	6	-5%	0	1.6µM*
COc1cccc(C=C(C#N)C(=O)c2ccccc2)c1	8	x	0	x
CC(=O)Nc1cccc(NC(=O)CSc2ccc(-c3cccnc3)nn2)c1	1	-10%	-1	32µM*
COCc1cc(C)nc(OCC(=O)N/N=C/c2cccc(OC)c2)c1C#N	6	-6%	-2	-3%
C#CCN(C[C@@H]1[C@@H](OC(=O)NCc2ccco2)[C@@H](OC(=O)NCc2ccco2)CN(C(=O)OC(C)C)N1C(=O)OC(C)C)S(=O)(=O)c1ccc(C)cc1	3	x	13	x
Cc1nc(-c2ccc(S(=O)(=O)Nc3cccc(Cl)c3)cc2)co1	6	u	3	7.9µM*
COc1ccc2c(Cl)cc(NC(=O)Nc3c(C)cccc3C)nc2c1	0	x	-13	x
CCOc1ncccc1C(=O)NCCN1C(=O)S/C(=C/c2cccs2)C1=O	-24	u	-3	16µM*
Cc1ccccc1-c1nnn(CC(=O)N2CCN(S(=O)(=O)c3ccc(Cl)cc3)CC2)n1	2	2%	0	u
COc1ccc(CCn2c(N)c(C#N)c3nc4ccccc4nc32)cc1OC	-69*	u	-65*	4%
COCCN(CCOC)c1nc(C)nc2c1nc(-c1ccccc1)n2CCN(C)C	x	x	x	1%
Cc1ccc(Nc2c(-c3ccccn3)nc3cccc(C)n23)cc1	-98*	24%	-88*	7%
CCN(CC)CCCCn1c(-c2ccccc2)nc2c(NCCOC)nc(C)nc21	x	x	x	0%
Cc1cc(C(=O)OCC(=O)Nc2cccc(S(N)(=O)=O)c2)c(C)o1	-68*	x	-16	x
Cc1nccn1CC(=O)N/N=C/c1c[nH]c2ccccc12	-12	-8%	-8	-1%
COC(=O)[C@@]1(Cc2ccc(F)cc2)[C@H]2c3cc(C(=O)N(C)C)n(Cc4ccc(C)o4)c3C[C@H]2CN1C(=O)c1ccccc1	-3	x	-16	7.1µM*
SMILES	CtBP-E1A inh	MBNL1 CUG block	Six1-Eya2 inh	PKM2 activator
CN1C(=O)c2cccc3c(S(=O)(=O)Nc4ccccc4F)ccc1c23	-4	u	-6	11µM*
O=[N+]([O-])c1cc(Cl)ccc1Sc1cccc2cccnc12	7	3%	u	10%
O=C(N/N=C/c1cc([N+](=O)[O-])ccc1O)c1cccc(N2CCCC2=O)c1	-93*	u	-91*	-1%
CCOC(=O)c1c(-c2ccc(C)o2)csc1NC(=O)CN1CCC(C(N)=O)CC1	-4	23%	-2	20µM*
Cc1ccc(S(=O)(=O)N2C[C@H]3N(C(=O)OC(C)C)N(C(=O)OC(C)C)C[C@H](OC(=O)NCC4CCCCC4)[C@@]3(O)C2)cc1	0	x	19	x
COc1ccc(CC(=O)Nc2ccc(C(=O)Nc3ccccc3C(=O)O)cc2)cc1OC	-67*	-22%	-76*	5%
COC(=O)c1c(N)[nH]c(C(=O)c2ccccc2)c1-c1ccc(Br)cc1	5	x	-7	x

Source: PubChem
